Where “and” joins values, the source holds several entries; their conditions need not be identical. Equal entries are not always repeated.
Assays:
Experiment in all cases: thermal shift delta Tm vs DMSO control; higher = stronger stabilization (binding)
Details in all cases: 12.5 µM; protein concentration 2 µM
LOC_OS04G57630-cb004 = tested on: LOC_OS04G57630-cb004
In short: (§1)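 Heating from 25°C to 95°C at 0.05°C/s, fluorescence was recorded for 19.5 μl wells of 2 μM E. coli-expressed, purified rice kinase domain in 100 mM potassium phosphate pH 7.5, 150 mM NaCl, 10% glycerol and 5 × SYPRO Orange with compound in DMSO. Boltzmann fits gave melting temperatures for this differential scanning fluorimetry assay. The shift reported is the mean of three replicates against the DMSO-only protein.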

LOC_OS05G07850-cb002 = tested on: LOC_OS05G07850-cb002
In short: as §1

LOC_OS05G16824-cb004 = tested on: LOC_OS05G16824-cb004
In short: as §1

LOC_OS05G28520-cb001 = tested on: LOC_OS05G28520-cb001
In short: as §1

LOC_OS05G30820-cb001 = tested on: LOC_OS05G30820-cb001
In short: as §1

LOC_OS05G43570-cb004 = tested on: LOC_OS05G43570-cb004
In short: as §1

LOC_OS06G16330-cb003 = tested on: LOC_OS06G16330-cb003
In short: as §1

LOC_OS06G22820-cb001 = tested on: T1, LOC_OS06G22820-cb001
T1 sequence (whole entry): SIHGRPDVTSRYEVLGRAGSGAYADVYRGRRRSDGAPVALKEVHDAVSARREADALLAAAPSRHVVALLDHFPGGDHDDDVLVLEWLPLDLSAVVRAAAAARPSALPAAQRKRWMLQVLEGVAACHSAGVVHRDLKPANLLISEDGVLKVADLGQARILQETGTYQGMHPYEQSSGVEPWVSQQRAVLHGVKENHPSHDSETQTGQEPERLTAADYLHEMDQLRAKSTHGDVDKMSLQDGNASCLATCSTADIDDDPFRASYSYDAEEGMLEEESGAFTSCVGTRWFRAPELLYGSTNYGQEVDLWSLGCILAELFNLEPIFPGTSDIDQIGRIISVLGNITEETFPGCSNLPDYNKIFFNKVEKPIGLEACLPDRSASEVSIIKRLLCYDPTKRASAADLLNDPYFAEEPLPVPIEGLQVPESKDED
In short: as §1

LOC_OS07G06570-cb004 = tested on: LOC_OS07G06570-cb004
In short: as §1

LOC_OS07G07230-cb001 = tested on: LOC_OS07G07230-cb001
In short: as §1
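Further: purified Escherichia coli-expressed rice kinase domain construct.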

Chain of LOC_OS06G16330-cb003 (as listed by the source): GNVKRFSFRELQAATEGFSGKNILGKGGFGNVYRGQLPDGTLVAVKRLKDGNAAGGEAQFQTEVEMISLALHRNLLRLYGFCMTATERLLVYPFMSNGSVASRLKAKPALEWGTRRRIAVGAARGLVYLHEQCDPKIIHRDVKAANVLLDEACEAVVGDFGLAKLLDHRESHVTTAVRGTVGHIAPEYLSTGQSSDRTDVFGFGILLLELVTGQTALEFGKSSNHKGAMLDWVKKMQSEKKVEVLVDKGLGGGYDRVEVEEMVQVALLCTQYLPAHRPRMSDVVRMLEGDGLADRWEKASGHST

Row | SMILES | thermal shift delta Tm (LOC_OS04G57630-cb004) | thermal shift delta Tm (LOC_OS05G07850-cb002) | thermal shift delta Tm (LOC_OS05G16824-cb004) | thermal shift delta Tm (LOC_OS05G28520-cb001) | thermal shift delta Tm (LOC_OS05G30820-cb001) | thermal shift delta Tm (LOC_OS05G43570-cb004) | thermal shift delta Tm (LOC_OS06G16330-cb003) | thermal shift delta Tm (LOC_OS06G22820-cb001) | thermal shift delta Tm (LOC_OS07G06570-cb004) | thermal shift delta Tm (LOC_OS07G07230-cb001)
1 | COc1ccc(/C=C/C(=O)C2(C(=O)/C=C/c3ccc(OC)c(OC)c3)CCCCC2)cc1OC | -0.06 °C | 0.62 °C | -3.56 °C | 0.12 °C | 0.75 °C | 0.25 °C | -0.37 °C | 0.49 °C | 2.62 °C | 0.7 °C
2 | C=CC(=O)N1CCC[C@@H](n2nc(-c3ccc(Oc4ccccc4)cc3)c3c(N)ncnc32)C1 | 1 °C | 6.56 °C | 1.31 °C | -0.3 °C | 0.44 °C | 0.27 °C | 1.99 °C | 0.54 °C | 0.5 °C | 0.64 °C
3 | Nc1cccc(S(=O)(=O)N2CCCN(S(=O)(=O)c3ccc4c(c3)OCCO4)CC2)c1 | -0.1 °C | 0.55 °C | -0.03 °C | 0.74 °C | 0.46 °C | 0.1 °C | -0.91 °C | 0.44 °C | 1.4 °C | 0.56 °C
4 | C=CC(=O)N1CC[C@@H](Oc2nc(Nc3ccc(N4CCC(N5CCN(C)CC5)CC4)cc3)c(C(N)=O)nc2CC)C1 [Naquotinib(ASP8273)] | 3.28 °C | 13.1 °C | 11.6 °C | 1.04 °C | 0.55 °C | 0.27 °C | 10 °C | 0.25 °C | 1.6 °C | 0.69 °C
5 | C[C@@H](Oc1cc(-n2cnc3ccc(CN4CCN(C)CC4)cc32)sc1C(N)=O)c1ccccc1C(F)(F)F | 1.23 °C | 2.4 °C | -4.79 °C | -0.16 °C | 0.61 °C | 0.21 °C | 2.19 °C | 0.97 °C | 1.02 °C | 0.47 °C
6 | CC[C@@H]1C(=O)N(C)c2cnc(Nc3ccc(C(=O)NC4CCN(C)CC4)cc3OC)nc2N1C1CCCC1 | -0.45 °C | 0.42 °C | 1.14 °C | 0.12 °C | 0.28 °C | 0.24 °C | 0.39 °C | 0.4 °C | 0.75 °C | 0.09 °C
7 | COc1ncc(-c2ccc3nccc(-c4ccnnc4)c3c2)cc1NS(=O)(=O)c1ccc(F)cc1F | 0.93 °C | 6.11 °C | 2.11 °C | 0.26 °C | 0.47 °C | 0.73 °C | 2.61 °C | 0.6 °C | 0.86 °C | -0.21 °C
8 | Cc1c[nH]c(/C=C2\C(=O)Nc3ccccc32)c1CCC(=O)O | 0.5 °C | 6.66 °C | 7.29 °C | 0.67 °C | 2.14 °C | 0.11 °C | 9.94 °C | 0.18 °C | 0.84 °C | 0.79 °C
9 | O=C1c2c(O)cc(O)cc2OC(c2ccc(O)c(O)c2)C1O (stereo not given) [Taxifolin (Dihydroquercetin)] | 0.11 °C | 3.32 °C | -0.02 °C | 0.61 °C | 0.75 °C | -0.08 °C | -0.04 °C | 0.59 °C | 0.96 °C | 0.52 °C
10 | Cc1nc(-c2cn3c(n2)-c2ccc(-c4cnn(C(C)(C)C(N)=O)c4)cc2OCC3)n(C(C)C)n1 [Taselisib (GDC 0032)] | 0.16 °C | 0.89 °C | 0.74 °C | 0.19 °C | 0.59 °C | 0.36 °C | -0.08 °C | 0.16 °C | 1.28 °C | 0.87 °C
11 | COc1cccc(-c2cc(=O)c3ccccc3o2)c1N | -0.72 °C | 0.19 °C | -2.84 °C | 0.24 °C | 0.41 °C | 0.15 °C | -0.2 °C | 0.44 °C | 0.29 °C | 0.35 °C
12 | CC(C)S(=O)(=O)c1ccc2nccc(Nc3ccc4scnc4c3)c2c1 | 2.51 °C | 3.36 °C | 4.91 °C | 0.25 °C | -0.04 °C | 0.38 °C | 2.09 °C | 0.32 °C | 1.62 °C | 0.17 °C
13 | CCn1c(N)c(C(=O)NC)c(=O)c2ccc(C#CC(C)(O)COC)nc21 (stereo not given) | 0.45 °C | 5.21 °C | 3.79 °C | 0.37 °C | 0.73 °C | 0.13 °C | 0.51 °C | 0.3 °C | 1.2 °C | -0.09 °C
14 | Nc1cccc(-c2cc3c(Oc4cccc(O)c4)ncnc3[nH]2)c1 | 1.21 °C | 11.1 °C | 5.59 °C | 0.57 °C | 1.14 °C | 0.77 °C | 4.75 °C | 0.88 °C | 1.36 °C | -0.21 °C
15 | C#Cc1cccc(Nc2ncnc3cc(OC)c(OCCCCCCC(=O)NO)cc23)c1 | 0.04 °C | 7.33 °C | -6.18 °C | 0.35 °C | 0.58 °C | 0.66 °C | 1.72 °C | 0.49 °C | 0.91 °C | -0.06 °C
16 | C[C@@H]1CCN(C(=O)CC#N)C[C@@H]1N(C)c1ncnc2[nH]ccc12 | -0.1 °C and 0.49 °C | 2.97 °C and 3.63 °C | -1.07 °C and 0.7 °C | 0.03 °C and 0.86 °C | 0.42 °C and 0.38 °C | 0.33 °C and 0.16 °C | 0.7 °C and 0.62 °C | 0.46 °C and 1.08 °C | 0.55 °C and 1.39 °C | 0.32 °C and -0.21 °C
17 | COc1cc(N2CCC(N(C)C)CC2)ccc1Nc1ncc(Cl)c(Nc2ccccc2P(C)(C)=O)n1 | 2.89 °C | 15 °C | 6.56 °C | 0.2 °C | 1.4 °C | 0.32 °C | 8.95 °C | 0.49 °C | 1.14 °C | 0.35 °C
18 | CCN(CC)CCCC(C)Nc1nc(C)cc(Nc2ccc3nc(C)cc(N)c3c2)n1 (stereo not given) | -0.27 °C | -0.09 °C | -1.91 °C | 0.14 °C | 0.63 °C | 0.55 °C | -0.04 °C | 0.19 °C | 1.53 °C | 0.49 °C
19 | COc1nccc(-c2c(-c3ccc(F)cc3)ncn2C2CCC(O)CC2)n1 (stereo not given) | 0.18 °C | -0.01 °C | 1.52 °C | 0.58 °C | 0.26 °C | 0.65 °C | 0.57 °C | 0.43 °C | 0.69 °C | -0.08 °C
